Our source for the composite z-score and z-score values is PubChem BioAssay.

The test system of test [1] is Wnt5a (protein binding on small-molecule microarray). Kind of test: Wnt5a binders on small-molecule microarray, primary screen, biophysical, 635/667 nm fluorescence (AID 1142).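 Also: fluorescence read at 667 nm with signal to noise per printed feature.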 Particulars: 635 nm fluorescence, higher = more signal.
Test [2] in a line: cell viability in Huh7 cells, primary screen, cytotoxicity control for HCV replication inhibitor project, CellTiter-Glo luminescence, basal, 48 h (AID 1143).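 Also: Huh7 hepatoma cells carrying a hepatitis C replication reporter with no stimulus; test concentration not given here.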 The conditions noted are these: Huh7 HCV replicon, higher = more signal, called active from +8 up or from −8 down. A general note: In ATP-based viability assays light output follows the ATP content of the culture.
A short description of test [3]: P. aeruginosa biofilm formation inhibitors, primary screen, PAO1 strain, BacTiter-Glo luminescence, LB-PBS (AID 1144). Particulars: 12 h, higher = more signal.
Test [4] is described as follows: CREB reporter modulators without forskolin, primary screen, cell-based, PC12, CRE-LacZ reporter, unstimulated (AID 1145). The conditions noted are these: no forskolin, luminescence, 4.5 h, higher = more signal, called active from +8 up or from −8 down.
The nature of test [5]: CREB reporter modulators under forskolin, primary screen, cell-based, PC12, CRE-LacZ reporter, forskolin-stimulated (AID 1146).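 Also: PC12 cells with 6xCRE LacZ reporter stimulated by forskolin 10 µM; beta-galactosidase reporter signal reflecting CREB driven transcription.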 Particulars: luminescence, 4.5 h, higher = more signal, called active from +8 up or from −8 down.
Test [6] has as its target Streptavidin (Streptomyces avidinii) (UniProt P22629). Description: streptavidin binders on small-molecule microarray, primary screen, artefact control for SMM compound annotation, biophysical, 635/667 nm fluorescence (AID 1147).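 Also: signal reflects streptavidin binding to arrayed compounds as a control protein.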 Particulars: streptavidin binding, higher = more signal.
Test [7] can be described thus: small-molecule binders of probe aInhba, primary screen, biochemical, small-molecule microarray, 635/667 nm fluorescence (AID 1148).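 Also: score merges 667nm spot fluorescence with signal-to-noise for antibody binding to printed compounds.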 The conditions noted are these: higher = more signal.
Test [8] has as its target Torsin-1A (Homo sapiens) (UniProt O14656). Description: torsin A binders from cell lysate, primary screen, small-molecule microarray, wild-type, 635/667 nm (AID 1149). Particulars: COS7 hTOR1A-WT lysate, 635 nm fluorescence, higher = more signal.
Test [9] shares this target. Description: small-molecule binders of mutant TOR1A in lysate, primary screen, cell lysate, small-molecule microarray, COS7 lysate, 635/667 nm fluorescence (AID 1150).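 Also: score pools 667 nm emission and signal to noise measuring lysate protein binding.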 The conditions noted are these: COS7 hTOR1A mutant lysate, 635 nm fluorescence, higher = more signal.
Test [10] deals with Sonic hedgehog protein (Shh). Kind of test: small-molecule binders of Shh protein, primary screen, biochemical, small-molecule microarray, 635/667 nm fluorescence (AID 1151).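 Also: Shh protein binding to compounds spotted on small-molecule microarray slides; score combines spot fluorescence intensity with signal-to-noise across triplicate slides.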 Particulars: small-molecule microarray binding, 635 nm fluorescence; higher = more signal.
Test [11] is described as follows: E. coli DRC41 culture turbidity changes, primary screen, E. coli filamentation inducer project, strain DRC41, OD650, 48 h (AID 1152).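 Also: E. coli MC1000 strain DRC41 lacking acrAB efflux pump and sulA.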 Particulars: E. coli DRC41 (acrAB sulA), higher = more signal, called active from +8 up or from −8 down.
The nature of test [12]: small-molecule binders of probe aLefty1, primary screen, biochemical, small-molecule microarray, 635/667 nm fluorescence (AID 1153).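 Also: score merges spot fluorescence with signal-to-noise ratio from the scanned slide images.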 The conditions noted are these: higher = more signal.
Test [13] in a line: PSAC antagonists in infected red cells, primary screen, cell-based, P. falciparum Indochina, OD700, 1 h (AID 1154). Particulars: P. falciparum Indochina infected RBC osmotic lysis, higher = more signal, called active from +8 up or from −8 down.
Test [14] in a line: PSAC antagonists in infected red cells, primary screen, cell-based, P. falciparum Indochina, OD700, 2 h (AID 1155).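 Also: lysis reports solute entry through the parasite surface anion channel PSAC; channel blockers reduce lysis of infected cells.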 The conditions noted are these: P. falciparum Indochina infected erythrocytes, osmotic lysis OD700; higher = more signal, called active from +8 up or from −8 down.
Test [15] in a line: osmotic lysis modulators in infected erythrocytes, primary screen, PSAC antagonist project, cell-based, P. falciparum Indochina, OD700, 3 h (AID 1156). The conditions noted are these: higher = more signal, called active from +8 up or from −8 down.
Test [16] can be described thus: PSAC antagonists in infected red cells, primary screen, cell-based, P. falciparum Indochina, OD700, 18 h (AID 1157). The conditions noted are these: P. falciparum Indochina infected erythrocytes, osmotic lysis OD700, 18 h; higher = more signal, called active from +8 up or from −8 down.
Test [17] can be described thus: modulators of S6 phosphorylation in cells, primary screen, cell-based, A549, cytoblot, luminescence, serum-stimulated (AID 1158).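 Also: serum-stimulated A549 lung adenocarcinoma cells; signal is phosphorylated S6 detected by cytoblot immunostaining with HRP secondary.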 The conditions noted are these: A549 phospho-S6 cytoblot, 5 h, higher = more signal.
Test [18] addresses NADPH oxidase 2 (Homo sapiens) (UniProt P04839). Description: NOX2-dependent H2O2 signal modulators, primary screen, NOX inhibitor project, cell-based, HEK293-NOX2, PMA-stimulated, Amplex Red fluorescence (AID 1159). Also: test concentration not given here. Particulars: 45 min, higher = more signal, called active from +8 up or from −8 down.
Test [19] deals with NADPH oxidase 4 (Homo sapiens) (UniProt Q9NPH5). Description: NOX4-dependent H2O2 signal modulators, primary screen, NOX inhibitor project, cell-based, HEK293-NOX4, tetracycline-induced, Amplex Red fluorescence (AID 1160). The conditions noted are these: 45 min, higher = more signal, called active from +8 up or from −8 down.
Chain of NADPH oxidase 4 (Homo sapiens) (Q9NPH5 whole entry, looked up): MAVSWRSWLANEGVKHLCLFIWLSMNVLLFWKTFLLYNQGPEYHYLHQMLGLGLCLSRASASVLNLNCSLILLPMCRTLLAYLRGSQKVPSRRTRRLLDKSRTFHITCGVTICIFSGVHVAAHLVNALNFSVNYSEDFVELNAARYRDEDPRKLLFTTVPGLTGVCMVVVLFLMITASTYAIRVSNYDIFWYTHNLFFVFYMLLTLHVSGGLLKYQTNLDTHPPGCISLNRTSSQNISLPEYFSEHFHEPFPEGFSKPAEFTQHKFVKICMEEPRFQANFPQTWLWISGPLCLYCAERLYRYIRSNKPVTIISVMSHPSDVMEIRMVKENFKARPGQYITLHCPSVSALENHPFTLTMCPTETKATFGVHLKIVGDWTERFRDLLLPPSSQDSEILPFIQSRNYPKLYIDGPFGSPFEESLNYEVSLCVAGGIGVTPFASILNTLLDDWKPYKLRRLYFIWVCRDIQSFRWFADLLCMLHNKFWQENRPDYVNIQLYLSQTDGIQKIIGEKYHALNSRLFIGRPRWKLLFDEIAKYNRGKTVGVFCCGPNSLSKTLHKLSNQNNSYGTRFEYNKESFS
The target in test [20] is NADPH oxidase 5 (Homo sapiens) (UniProt Q96PH1). Kind of test: NOX5-dependent H2O2 signal modulators, primary screen, NOX inhibitor project, cell-based, HEK293-NOX5, Amplex Red fluorescence (AID 1161). Particulars: HEK293-NOX5, ionomycin, 45 min, higher = more signal.
Chain of NADPH oxidase 5 (Homo sapiens) (Q96PH1 whole entry, looked up): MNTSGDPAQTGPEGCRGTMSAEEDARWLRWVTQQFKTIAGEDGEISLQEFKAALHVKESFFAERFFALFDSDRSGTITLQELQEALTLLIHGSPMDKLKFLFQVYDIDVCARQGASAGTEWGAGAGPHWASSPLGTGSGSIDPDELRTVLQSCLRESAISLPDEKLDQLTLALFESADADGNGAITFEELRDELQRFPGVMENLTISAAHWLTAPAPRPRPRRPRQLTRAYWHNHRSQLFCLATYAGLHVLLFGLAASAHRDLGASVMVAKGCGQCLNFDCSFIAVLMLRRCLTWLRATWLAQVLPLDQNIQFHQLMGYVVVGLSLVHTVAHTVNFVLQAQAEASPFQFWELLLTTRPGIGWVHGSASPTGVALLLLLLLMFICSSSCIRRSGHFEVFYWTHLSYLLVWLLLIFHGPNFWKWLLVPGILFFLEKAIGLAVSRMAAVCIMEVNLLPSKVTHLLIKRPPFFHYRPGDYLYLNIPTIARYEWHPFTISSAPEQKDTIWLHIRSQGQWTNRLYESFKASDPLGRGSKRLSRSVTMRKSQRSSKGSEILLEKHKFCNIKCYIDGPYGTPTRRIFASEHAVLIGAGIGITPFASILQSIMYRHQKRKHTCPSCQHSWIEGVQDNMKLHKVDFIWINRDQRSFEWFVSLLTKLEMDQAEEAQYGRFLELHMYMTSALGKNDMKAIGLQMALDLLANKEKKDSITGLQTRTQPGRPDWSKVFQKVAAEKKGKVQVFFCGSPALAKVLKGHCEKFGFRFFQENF

The source made the active and inactive calls. Unless noted, no rule for the calls is given here.

Chain of Streptavidin (Streptomyces avidinii) (P22629 whole entry, looked up): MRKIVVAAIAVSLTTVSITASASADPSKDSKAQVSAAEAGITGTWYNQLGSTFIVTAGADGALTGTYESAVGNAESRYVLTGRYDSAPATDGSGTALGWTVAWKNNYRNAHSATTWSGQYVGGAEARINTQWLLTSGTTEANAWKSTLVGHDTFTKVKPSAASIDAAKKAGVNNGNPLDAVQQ
Chain of NADPH oxidase 2 (Homo sapiens) (P04839 whole entry, looked up): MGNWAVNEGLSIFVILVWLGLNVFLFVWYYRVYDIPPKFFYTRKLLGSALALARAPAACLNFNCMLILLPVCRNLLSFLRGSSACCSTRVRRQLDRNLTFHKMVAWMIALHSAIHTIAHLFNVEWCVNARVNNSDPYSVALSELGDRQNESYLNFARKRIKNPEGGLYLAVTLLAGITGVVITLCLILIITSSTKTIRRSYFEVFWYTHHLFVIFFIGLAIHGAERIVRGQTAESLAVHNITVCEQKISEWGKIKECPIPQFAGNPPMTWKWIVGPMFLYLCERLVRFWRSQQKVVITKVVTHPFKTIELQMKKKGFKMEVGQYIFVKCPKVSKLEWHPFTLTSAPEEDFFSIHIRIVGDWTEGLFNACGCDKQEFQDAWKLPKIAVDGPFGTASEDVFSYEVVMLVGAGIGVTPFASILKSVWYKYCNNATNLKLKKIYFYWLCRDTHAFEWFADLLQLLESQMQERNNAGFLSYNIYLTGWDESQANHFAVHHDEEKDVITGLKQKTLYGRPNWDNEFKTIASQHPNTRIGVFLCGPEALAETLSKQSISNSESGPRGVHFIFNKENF
Chain of Torsin-1A (Homo sapiens) (O14656 whole entry, looked up): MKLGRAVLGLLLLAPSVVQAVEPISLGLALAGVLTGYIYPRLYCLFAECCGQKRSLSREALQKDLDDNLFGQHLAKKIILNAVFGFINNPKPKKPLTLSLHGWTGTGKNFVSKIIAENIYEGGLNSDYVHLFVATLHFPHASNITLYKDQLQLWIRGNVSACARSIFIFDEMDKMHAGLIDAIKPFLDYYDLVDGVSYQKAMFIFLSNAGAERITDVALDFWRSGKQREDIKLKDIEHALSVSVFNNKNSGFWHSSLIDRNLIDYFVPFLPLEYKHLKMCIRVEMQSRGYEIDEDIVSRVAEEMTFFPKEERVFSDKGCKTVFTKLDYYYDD

As to `COC(=O)[C@@]1(Cc2ccc(F)cc2)[C@H]2c3cc(C(=O)N4CCCC4)n(Cc4cc(F)cc5c4OCOC5)c3C[C@H]2CN1C(=O)c1ccccc1`, the composite z-score was 0.547 in test [1]; 1.57 in [6]; 0.328 in [7]; -0.659 in the test with Torsin-1A (Homo sapiens) [8]; -0.212 with Torsin-1A (Homo sapiens) [9]; 0.229 in [10]. The composite z-score in [12] worked out at 0.617. Besides, the z-score in [2] is -3.39 (inactive); in [3] it was 0.403 (inactive); in test [4], -0.372 (inactive); in [5], 0.755 (inactive); in test [11], -2.25 (inactive); in test [13] it was 3.29 (inactive). For the same molecule, the z-score was 0.273 (inactive) in [14]; 3.36 (inactive) in test [15]; 0.886 (inactive) in test [16]; 0.0568 in test [17]; -0.332 (inactive) in test [18]; 0.115 (inactive) in test [19]. Moreover, the z-score in test [20] worked out at 0.853.
As for `COC(=O)c1cccc([C@H]2OC(=CC(=O)OC(C)C)C[C@@H](c3cccc(C(=O)OC)c3)O2)c1`, the composite z-score is 1.19 in test [1]; 1.21 in [6]; 0.0649 in test [7]; 1.64 in the test with Torsin-1A (Homo sapiens) [8]; 1.53 with Torsin-1A (Homo sapiens) [9]; 1 in [10]. For the same molecule, in [12], the composite z-score is 0.635. Further, the z-score in [2] was -2.17 (inactive); in [3], 0.111 (inactive); in test [4], 1.26 (inactive); in test [5], 1.05 (inactive); in test [11] it was -0.576 (inactive); in test [13], 18.5 (active). The z-score was 3.17 (inactive) in [14]; 0.487 (inactive) in [15]; 0.683 (inactive) in test [16]; 0.0055 in test [17]; -0.679 (inactive) in [18]; -1.6 (inactive) in test [19]. Besides, the z-score in [20] is -2.04.
On to `CN(C)CCCNC(=O)[C@@]1(Cc2ccccc2I)c2ccccc2C(=O)N(C2CCCCC2)[C@H]1c1ccc(CO)cc1`, for which the composite z-score in test [1] was 0.418; in [6], 1.19; in test [7] it was 0.41; with Torsin-1A (Homo sapiens) [8] it was 0.305; with Torsin-1A (Homo sapiens) [9] it was 0.794; in [10] it was 0.618. In test [12], this molecule came in with a composite z-score of 0.482. Further, the z-score in test [2] is -5.91 (inactive); in test [3], 1.69 (inactive); in test [4] it was 2.12 (inactive); in test [5], 1.76 (inactive); in [11], -2.04 (inactive); in test [13] it was 2.37 (inactive). The z-score in test [14] was -0.0009 (inactive); in test [15] it was -2.34 (inactive); in [16], -0.456 (inactive); in [17] it was -2.25; in test [18] it was -9.9 (active); in test [19], -4.06 (inactive). Further, in [20], the z-score was -3.65.
As to `CC(C)(C)N1CC=CC23O[C@@H]4C=CCOC(=O)[C@@H]4[C@H]2C(=O)N(CCO)[C@@H]3C1=O` (stereo not given in full), the composite z-score in test [1] is -0.887; in test [6], -1.61; in test [7], -0.32; with Torsin-1A (Homo sapiens) [8], -2.49; with Torsin-1A (Homo sapiens) [9] it was -1.07; in [10], -0.863. Also, the composite z-score in [12] was -0.0967. Moreover, the z-score in [2] was 0.262 (inactive); in test [3], 1.7 (inactive); in [4], 0.744 (inactive); in test [5], 1.07 (inactive); in test [11] it was -0.476 (inactive); in test [13] it was 0.55 (inactive). Moreover, the z-score is 0.184 (inactive) in test [14]; 0.0221 (inactive) in test [15]; 0.526 (inactive) in [16]; -0.694 in test [17]; 1.09 (inactive) in test [18]; 1.32 (inactive) in test [19]. The molecule also had a z-score in [20] of 1.59.
As to `COCCOC(=O)N1C(=O)[C@@]2(c3cc(C#CCCO)ccc31)[C@H](c1ccc(OCCO)cc1)N1[C@H](c3ccccc3)[C@H](c3ccccc3)OC(=O)[C@H]1[C@@H]2C(=O)N1CCCCCCC1`, the composite z-score in [1] is 0.827; in [6], 1.79; in test [7] it was 1.48; with Torsin-1A (Homo sapiens) [8], 0.862; with Torsin-1A (Homo sapiens) [9], 0.726; in test [10], 1.97. Further, in [12], the composite z-score worked out at 2.13. Besides, the z-score is -1.31 (inactive) in test [2]; 0.542 (inactive) in [3]; -0.459 (inactive) in test [4]; 2.51 (inactive) in [5]; -0.453 (inactive) in [11]; 1.96 (inactive) in test [13]. In addition, the z-score in test [14] was 0.877 (inactive); in test [15] it was -0.564 (inactive); in test [16], 0.115 (inactive); in test [17], -0.23; in [18] it was 1.5 (inactive); in [19], 1.02 (inactive). Moreover, in test [20], the z-score came out at 1.86.
